Test results from PubChem BioAssay (Tox21).
Inconclusive results are not listed. The source made the active and inactive calls. Unless noted, the call rests on the fitted dose curve.

Experiments:
[1] = Nuclear factor erythroid 2-related factor 2/antioxidant responsive element (Nrf2/ARE) small molecule agonists: qHTS cell viability counter screen in human keratinocytes (AID 1919968; active means well fitted curve in the direction sought with a large enough effect in the repeat runs; an effect the other way counts as inactive or inconclusive; further: nearly all actives have a fitted effect of over 55% in size)
How it was run: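 Parallel cytotoxicity read: KeratinoSens HaCaT cells, compound treatment 23 h, viability by CellTiter-Fluor fluorescence 1 h post-reagent.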

[2] = Nuclear factor erythroid 2-related factor 2/antioxidant responsive element (Nrf2/ARE) small molecule agonists: luciferase reporter gene qHTS assay in human keratinocytes (AID 1919969); further: nearly all actives have a fitted effect of over 35% in size
[3] = target: Gonadotropin-releasing hormone receptor (Homo sapiens) (UniProt P30968); assay: Human gonadotropin-releasing hormone receptor (GnRHR) small molecule agonists, calcium flux assay in GnRHR-HEK293 cells (AID 1920063); further: nearly all actives have a fitted effect of over 35% in size
Chain of Gonadotropin-releasing hormone receptor (Homo sapiens) (P30968 whole entry, looked up): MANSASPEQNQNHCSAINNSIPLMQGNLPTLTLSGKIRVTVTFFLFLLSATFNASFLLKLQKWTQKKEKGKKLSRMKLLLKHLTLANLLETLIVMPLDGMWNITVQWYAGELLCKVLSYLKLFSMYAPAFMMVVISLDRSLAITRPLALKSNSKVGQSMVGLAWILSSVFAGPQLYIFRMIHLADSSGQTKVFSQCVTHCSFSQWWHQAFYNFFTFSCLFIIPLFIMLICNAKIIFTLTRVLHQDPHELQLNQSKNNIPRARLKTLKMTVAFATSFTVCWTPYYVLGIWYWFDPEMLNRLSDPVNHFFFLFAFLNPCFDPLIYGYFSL
How it was run: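 Calcium flux, agonist mode, human GnRHR stably integrated in HEK293; dye 1 h at 37 C before compound; Ex/Em=480/540 kinetic read, 3 min; 15 concentrations, triplicate.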

[4] = target: KiSS-1 receptor (Homo sapiens) (UniProt Q969F8); assay: Human kisspeptin (KISS1R) small molecule agonists, calcium flux assay in KISS1R-HEK293 cells (AID 1920064; active means well fitted curve in the direction sought with a large enough effect in the repeat runs; an effect the other way counts as inactive or inconclusive)
Chain of KiSS-1 receptor (Homo sapiens) (Q969F8 whole entry, looked up): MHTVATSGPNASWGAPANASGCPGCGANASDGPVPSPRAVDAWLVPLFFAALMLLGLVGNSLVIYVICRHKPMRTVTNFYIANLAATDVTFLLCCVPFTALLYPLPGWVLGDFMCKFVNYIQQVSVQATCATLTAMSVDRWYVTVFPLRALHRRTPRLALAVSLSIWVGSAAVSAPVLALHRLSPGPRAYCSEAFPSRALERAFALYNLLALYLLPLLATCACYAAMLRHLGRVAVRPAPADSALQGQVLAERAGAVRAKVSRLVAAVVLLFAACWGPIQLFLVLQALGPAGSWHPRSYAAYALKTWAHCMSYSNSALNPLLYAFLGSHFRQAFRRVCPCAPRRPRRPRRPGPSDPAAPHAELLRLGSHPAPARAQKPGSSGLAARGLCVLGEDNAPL
How it was run: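 Triplicate 15-concentration series were applied to dye-loaded human KISS1R HEK293 cells, and agonist-evoked calcium fluorescence was captured for 3 min.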

[5] = G protein-coupled receptor (GPCR) small molecule agonists, calcium flux assay: HEK293 wild type cell line counter screen (AID 1920065)
How it was run: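 Non-specific calcium responders were flagged by adding DMSO-dissolved compounds to dye-loaded cells and reading 480/540 nm fluorescence each second for 3 min; ATP served as positive control.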

[6] = p53 small molecule agonists, cell-based qHTS assay with human liver microsomes (AID 1963577);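 further: p53 response element beta-lactamase reporter cells with liver microsomes plus NADPH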
How it was run: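 Metabolically competent format: test substances, human liver microsomes and NADPH (both 0.5 mg/mL final) incubated with p53RE-bla cells 16 h at 37 C. Beta-lactamase reporter signal then quantified by fluorescence.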

[7] = p53 small molecule agonists, cell-based qHTS assay with rat liver microsomes (AID 1963578)
How it was run: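 Each plate received p53RE-bla cells, then compound, then rat liver microsomes and NADPH (both 0.5 mg/mL final). Plates were held 16 h at 37 C, and beta-lactamase activity was detected with LiveBLAzer over 2 h.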

[8] = p53 small molecule agonists, cell-based qHTS assay with human liver microsomes: qHTS cell viability counter screen (AID 1963579); further: nearly all actives have a fitted effect of over 45% in size
How it was run: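 Tox21 library compounds, delivered from DMSO stocks, were tested on p53RE-bla cells together with 0.5 mg/mL human liver microsomes and 0.5 mg/mL NADPH (final) over 16 h at 37 C; CellTiter-Glo luminescence served as the cytotoxicity measure.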

[9] = p53 small molecule agonists, cell-based qHTS assay with rat liver microsomes: qHTS cell viability counter screen (AID 1963580); further: nearly all actives have a fitted effect of over 45% in size
How it was run: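 Cytotoxicity counter screen: intracellular ATP read by CellTiter-Glo luminescence in the p53 reporter wells. HCT-116 p53RE-bla cells were treated for 16 h at 37 C alongside rat liver microsomes and NADPH, each 0.5 mg/mL final.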

[10] = p53 small molecule agonists, cell-based qHTS assay: qHTS cell viability counter screen (AID 1963581); further: nearly all actives have a fitted effect of over 45% in size
How it was run: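 Multiplexed with the reporter read, a CellTiter-Glo step (30 min, room temperature) gauges ATP-based viability of HCT-116 p53RE-bla cells after 16 h compound incubation at 37 C.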

[11] = p53 small molecule agonists, cell-based qHTS assay (AID 1963582; active means well fitted activation curve with a large enough effect in the signal ratio in the repeat runs, not every such curve was filed as active; the % refers to the signal ratio)
How it was run: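 Beta-lactamase reporter cells (p53RE-bla) treated with compounds for 16 h at 37 C; FRET substrate, 2 h, room temperature; fluorescence intensity.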

[12] = target: 5-hydroxytryptamine receptor 2A (Homo sapiens) (UniProt P28223); assay: 5-hydroxytryptamine receptor 2A (HTR2A) small molecule antagonists, cell-based qHTS assay (AID 1963586); further: nearly all actives have a fitted effect of over 45% in size
Chain of 5-hydroxytryptamine receptor 2A (Homo sapiens) (P28223 whole entry, looked up): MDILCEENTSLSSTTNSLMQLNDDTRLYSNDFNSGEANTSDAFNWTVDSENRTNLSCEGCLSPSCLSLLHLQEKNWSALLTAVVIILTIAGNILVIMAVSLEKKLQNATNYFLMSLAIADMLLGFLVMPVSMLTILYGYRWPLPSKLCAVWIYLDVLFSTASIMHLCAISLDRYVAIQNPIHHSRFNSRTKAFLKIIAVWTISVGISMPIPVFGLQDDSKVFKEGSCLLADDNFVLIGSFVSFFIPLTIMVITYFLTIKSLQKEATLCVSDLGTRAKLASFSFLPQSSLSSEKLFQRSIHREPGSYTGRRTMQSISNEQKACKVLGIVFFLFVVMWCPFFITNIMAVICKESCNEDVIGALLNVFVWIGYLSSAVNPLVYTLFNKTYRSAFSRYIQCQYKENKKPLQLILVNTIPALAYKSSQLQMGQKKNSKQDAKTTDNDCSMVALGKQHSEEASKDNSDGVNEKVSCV
How it was run: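 CHO cells stably expressing human HTR2A were plated for 18 h at 37 C, then loaded with calcium dye for 1 h. Compounds were preincubated 5 min at room temperature before DOI (4 nM solution) was added. Kinetic fluorescence was read for 3 min.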

[13] = target: 5-hydroxytryptamine receptor 2A (Homo sapiens) (UniProt P28223); assay: 5-hydroxytryptamine receptor 2A (HTR2A) small molecule agonists, cell-based qHTS assay (AID 1963587); further: nearly all actives have a fitted effect of over 30% in size
How it was run: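 Kinetic calcium-flux fluorescence (2 min, 1 sec intervals) after compound addition in agonist mode. HTR2A-CHO cells were cultured 18 h, then dye-loaded 1 h at 37 C.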

[14] = target: Muscarinic acetylcholine receptor M1 (Homo sapiens) (UniProt P11229); assay: Cholinergic receptor muscarinic 1 (CHRM1) small molecule antagonists, cell-based qHTS assay (AID 1963588); further: nearly all actives have a fitted effect of over 40% in size
Chain of Muscarinic acetylcholine receptor M1 (Homo sapiens) (P11229 whole entry, looked up): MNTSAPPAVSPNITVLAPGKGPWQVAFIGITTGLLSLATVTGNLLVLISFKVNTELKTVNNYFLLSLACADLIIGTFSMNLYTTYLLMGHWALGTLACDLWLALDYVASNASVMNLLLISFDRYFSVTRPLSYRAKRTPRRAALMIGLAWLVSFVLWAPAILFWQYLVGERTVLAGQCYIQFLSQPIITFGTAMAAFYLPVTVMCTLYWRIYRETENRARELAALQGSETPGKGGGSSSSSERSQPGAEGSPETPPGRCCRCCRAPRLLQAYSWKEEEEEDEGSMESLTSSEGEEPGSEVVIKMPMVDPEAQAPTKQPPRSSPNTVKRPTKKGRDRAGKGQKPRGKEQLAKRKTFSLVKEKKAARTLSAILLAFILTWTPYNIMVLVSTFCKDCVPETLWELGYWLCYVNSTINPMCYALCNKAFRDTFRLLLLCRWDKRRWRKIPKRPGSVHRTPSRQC
How it was run: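 Compounds were tested at 15 concentrations in three independent runs. Dye-loaded CHRM1-CHO cells were exposed 5 min at room temperature before stimulation by acetylcholine added at 50nM. Intracellular calcium was read kinetically on FDSS for 3 min.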

[15] = target: Muscarinic acetylcholine receptor M1 (Homo sapiens) (UniProt P11229); assay: Cholinergic receptor muscarinic 1 (CHRM1) small molecule agonists, cell-based qHTS assay (AID 1963589); further: nearly all actives have a fitted effect of over 35% in size
How it was run: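 qHTS, 15-point titration, 3 independent runs: compounds pin-transferred onto dye-loaded CHRM1-CHO cells (human M1), calcium fluorescence followed every second to detect agonism.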

[16] = cAMP Responsive Elements (CRE) small molecule agonists, cell-based qHTS assay (AID 1963590)
How it was run: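 Quantitative HTS for CRE agonists: HEK 293T CRE-bla cells, overnight plating, 3 h compound incubation at 37 C/5% CO2, then 2 h room-temperature LiveBLAzer B/G FRET substrate loading.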

[17] = cAMP Responsive Elements (CRE) small molecule antagonists, cell-based qHTS assay (AID 1963591; active means well fitted inhibition curve with a large enough effect in the signal ratio in the repeat runs, not every such curve was filed as active; the % refers to the signal ratio)
How it was run: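 Fluorescence intensity from cleaved LiveBLAzer B/G substrate (2 h, room temperature) quantified CRE-bla activity in HEK 293T cells exposed 3 h to compound with 0.25 uM final NKH477.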

[18] = target: Beta-2 adrenergic receptor (Homo sapiens) (UniProt P07550); assay: Adrenergic beta2 receptor (ADRB2) small molecule antagonists, cell-based qHTS assay (AID 1963592); further: series mostly up to about 92 µM; nearly all actives have a fitted effect of over 50% in size
Chain of Beta-2 adrenergic receptor (Homo sapiens) (P07550 whole entry, looked up): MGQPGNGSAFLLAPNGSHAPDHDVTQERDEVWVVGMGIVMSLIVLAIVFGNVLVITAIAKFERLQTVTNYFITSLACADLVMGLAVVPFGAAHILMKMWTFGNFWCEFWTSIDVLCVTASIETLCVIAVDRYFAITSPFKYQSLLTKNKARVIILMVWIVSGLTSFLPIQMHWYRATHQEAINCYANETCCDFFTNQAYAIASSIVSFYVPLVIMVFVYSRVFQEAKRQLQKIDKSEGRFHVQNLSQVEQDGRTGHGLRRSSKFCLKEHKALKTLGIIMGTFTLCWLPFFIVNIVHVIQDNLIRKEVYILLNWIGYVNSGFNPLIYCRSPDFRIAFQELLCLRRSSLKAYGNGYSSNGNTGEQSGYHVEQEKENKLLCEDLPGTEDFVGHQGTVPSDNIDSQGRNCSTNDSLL
How it was run: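 Assay format: CHO-ADRB2 cells, 18-20hr seeding at 37C/5% CO2, then compound plus 1nM isoproterenol agonist mix for 0.5hr RT. Homogeneous time-resolved fluorescence cAMP detection after 1hr, expressed as 665/615 nm ratio.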

[19] = target: D(2) dopamine receptor (Homo sapiens) (UniProt P14416); assay: Dopamine D2 receptor (DRD2) small molecule agonists, cell-based qHTS assay (AID 1963594); further: nearly all actives have a fitted effect of over 35% in size
Chain of D(2) dopamine receptor (Homo sapiens) (P14416 whole entry, looked up): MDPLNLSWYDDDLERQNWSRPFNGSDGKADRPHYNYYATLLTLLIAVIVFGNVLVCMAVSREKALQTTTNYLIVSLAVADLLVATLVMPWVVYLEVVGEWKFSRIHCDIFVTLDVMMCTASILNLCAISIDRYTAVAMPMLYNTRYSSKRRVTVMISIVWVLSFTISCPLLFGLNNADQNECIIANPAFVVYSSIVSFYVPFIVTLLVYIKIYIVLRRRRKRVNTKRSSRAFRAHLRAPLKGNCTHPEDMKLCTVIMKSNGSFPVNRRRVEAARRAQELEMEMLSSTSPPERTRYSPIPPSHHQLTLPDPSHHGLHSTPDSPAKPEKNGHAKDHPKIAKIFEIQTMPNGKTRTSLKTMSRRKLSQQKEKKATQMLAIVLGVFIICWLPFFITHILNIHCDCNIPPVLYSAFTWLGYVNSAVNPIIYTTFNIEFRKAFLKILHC
How it was run: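 cAMP accumulation in DRD2-HEK293 cells measured by HTRF after 1 h detection; compounds added 10 min before NKH477 (200nM […]) forskolin-analogue stimulation, 30 min at room temperature, with Ro20-1724 present at 0.1 mM final.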

[20] = target: D(2) dopamine receptor (Homo sapiens) (UniProt P14416); assay: Dopamine D2 receptor (DRD2) small molecule antagonists, cell-based qHTS assay (AID 1963595; active means well fitted inhibition curve with a large enough effect in the signal ratio in the repeat runs, with a control signal flat; the % refers to the signal ratio)
How it was run: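 DRD2-HEK293; 0.1 mM Ro20-1724; cpd 10 min RT; NKH477 200 nM + quinpirole 12 nM, 30 min RT; HTRF cAMP (cAMP-d2/anti-cAMP cryptate), 665/620 nm ratio after 1 h.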

Measured: Potency

C=C(C)C(=O)OCCCCCCCC(C)C
inactive: all assays above

O=C1OCCO1
inactive: all assays above

CCC(C(=O)NC(N)=O)c1ccccc1 (centres undefined)
inactive: all assays above

CCC(C)(C)C
not listed: [20]
inactive: all other assays above

O=S(=O)(O)c1cccc2ccccc12
inactive: all assays above

C[C@@H]1CCN(C(=O)[C@H](CCCN=C(N)N)NS(=O)(=O)c2cccc3c2NC[C@H](C)C3)[C@@H](C(=O)O)C1
inactive: all assays above

CCCCc1ccc(Cl)cc1
inactive: all assays above
